# Rab9 prom act = activators of Rab9 promoter; Huh7 Rab9 promoter-luciferase reporter, luminescence, 24 h; Potency, µM (top dose mostly 9.22 µM), for inactives: top-dose activation, negative = inhibition, actives largely listed as activators; 2.8% of 320,000 active; AID 485297; also: % of control where 0% means no effect; nearly all actives have a fitted effect of over 60% in size
#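 Luminescence from Amplite-detected luciferase (10 minutes, ambient) reports Rab9 promoter activation. Before that, stable Rab9-luciferase Huh7 cells (1500/well, reduced-serum OP-MEM I plus 10% FBS) were exposed to compound for 24 hours at 37C.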
# NPC1 prom act = NPC1 promoter activation. Huh7 NPC1 promoter luciferase reporter, 24 h. Potency, µM (series often up to 9.22 µM), without a hit: at the highest dose activation, actives largely listed as activators. 2.4% of 320,000 active. AID 485313; also: % of control where 0% means no effect; nearly all actives have a fitted effect of over 60% in size
#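 Luminescence read-out of NPC1 promoter-driven luciferase in stably transfected Huh7 cells; compounds delivered in DMSO and left 24 h at 37C, 5% CO2, qHTS titration format.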
# SMN2 splice enh = increases expression of the SMN2 splice variant | HEK293 SMN2-luciferase splicing reporter, luminescence, 30-36 h | Potency, µM (series often up to 46.1 µM), without a hit: at the highest dose activity change, positive = activation, actives largely listed as activators | 2.8% of 210,000 active; also: % of control where 0% means no effect; nearly all actives have a fitted effect of over 55% in size
#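 HEK293 cells carry an SMN2 minigene-luciferase reporter in which exon 7 inclusion puts luciferase in frame. Cells were seeded at 2000 cells/well, attached for 10-12 hours, then exposed to compounds for 30-36 hours at 37C before ONE-Glo luminescence.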
# ELG1 DNA repair = ELG1-dependent DNA repair inhibition; HEK293T ELG1-luciferase reporter, luminescence, 16 h; DNA damage induced by 5-fluorouridine; Potency, µM (top dose mostly 46.1 µM), for inactives: at the top dose activity change, negative = inhibition, usual class: inhibitors; 2.3% of 330,000 active; AID 504467; also: % is scaled to controls: 0 for no effect and ±100 for the full control effect; nearly all actives have a fitted effect of over 55% in size
#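 Quantitative HTS, concentration-response format. 2,000 cells/well co-treated with 5-fluorouridine and compound, 16 hr in 5% CO2 at 37 °C; ONE-Glo luminescence read after 30 min.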
# FLuc modulator = inhibits or activates purified firefly luciferase, miR-21 counter-screen | Potency, µM (highest dose often 57.5 µM), for the others: top-dose activity change, negative = inhibition, usual class: inhibitors | 6.9% of 360,000 active | P08659 | purified FLuc, Km substrates, luminescence inhibition;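 also: plate controls were vehicle for no effect and reference inhibitor for full effect; nearly all actives have a fitted effect of over 55% in size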
# Target sequence (P08659 whole entry, looked up): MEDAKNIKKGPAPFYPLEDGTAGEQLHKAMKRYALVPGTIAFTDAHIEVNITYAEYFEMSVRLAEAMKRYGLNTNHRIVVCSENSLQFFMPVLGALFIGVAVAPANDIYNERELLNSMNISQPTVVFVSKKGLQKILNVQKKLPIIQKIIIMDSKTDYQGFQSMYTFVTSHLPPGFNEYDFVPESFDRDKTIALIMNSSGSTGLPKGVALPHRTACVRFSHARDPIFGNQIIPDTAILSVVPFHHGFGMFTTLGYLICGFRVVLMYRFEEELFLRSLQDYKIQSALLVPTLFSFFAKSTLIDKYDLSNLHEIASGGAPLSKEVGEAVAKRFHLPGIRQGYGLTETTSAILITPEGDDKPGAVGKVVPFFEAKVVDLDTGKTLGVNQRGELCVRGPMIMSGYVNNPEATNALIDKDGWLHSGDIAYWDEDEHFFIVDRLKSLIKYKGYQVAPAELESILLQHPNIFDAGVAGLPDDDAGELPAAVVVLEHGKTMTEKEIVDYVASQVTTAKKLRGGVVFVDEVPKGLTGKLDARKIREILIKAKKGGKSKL
#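 Purified P. pyralis luciferase, 10 nM final, with Km-level 10 uM D-luciferin and 10 uM ATP in 50 mM Tris acetate pH 7.5, 10 mM Mg acetate, 0.01% Tween-20, 0.05% BSA; 6-point qHTS titration about 60 µM downward; luminescence read.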
# ELG1 genotox = induces genotoxicity in HEK293T cells with luciferase-tagged ELG1; HEK293T ELG1-luciferase reporter, luminescence, 16 h; Potency, µM (series often up to 46 µM), for the others: at the top dose activity change, positive = activation, most hits filed as activators; 1.3% of 330,000 active; AID 504466; also: % of control where 0% means no effect; nearly all actives have a fitted effect of over 60% in size
#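 Reporter readout depends on ELG1 protein level, which increases with genetic stress. After 16 hr compound exposure at 37 °C, luciferase activity was quantified using ONE-Glo.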
# Active calls of the source: *; ? = inconclusive; · = no result given; [ ] = dose if it differs, or a comment. Compounds with a hit are over-represented: about 9.3% of the library has one in this group of screens. Calls follow the shape of the dose curve; as a rule, active = well fitted curve in the direction sought with a large enough effect; inconclusive = small, poorly fitted or top-dose-only effect, or another doubt; inactive = no such curve, though single readings can be large; an effect the other way counts as inactive or inconclusive. Potency is read from the fitted curve at half-maximal effect.
SMILES,Rab9 prom act,NPC1 prom act,SMN2 splice enh,ELG1 DNA repair,FLuc modulator,ELG1 genotox
Cc1cc(C)nc(SCCCNCc2ccc(Br)cc2)n1,-2.2%,-1.2%,·,?,0.9%,-10.0%
O=C1CCCC(O)=C1C=Nc1ccc2c(c1)oc1ccccc12,?,24.6%,?,?,2.13µM*,0.0%
Cc1cc(N2CCC(C)CC2)nc2ccc(NC(=O)CCC(=O)N3CCN(c4cccc(C(F)(F)F)c4)CC3)cc12,·,·,-10.0%,·,-1.3%,·
O=C(CSc1ncc(S(=O)(=O)c2ccc(Br)cc2)c(=O)[nH]1)NCc1ccc(Cl)cc1,·,·,4.5%,·,8.49µM*,·
COc1ccc(C(CC(=O)Nc2nccs2)n2cccc2)cc1 (stereo unspecified),3.16µM*,2.82µM*,10µM*,?,6.01µM*,12.4%
CC(=O)Nc1cccc(Nc2nc(-c3ccccc3F)nc3ccccc23)c1,1.6%,-4.3%,-34.0%,14.6µM*,-17.6%,-4.6%
Cc1cc(N)ccc1-c1cc2ccccc2oc1=O,28.9%,20.3%,·,?,?,8.7%
O=C(NCc1ccc(Cl)cc1)c1cccc(NC(=O)c2ccccc2)c1,-1.3%,-4.3%,-47.4%,18.4µM*,-16.2%,-11.9%
COc1ccc(CC(=O)NCc2nnc(SCC(=O)Nc3cccc(F)c3)n2C)cc1,-7.7%,0.1%,4.8%,-1.9%,15.1µM*,0.0%
CC(=O)Nc1ccc(S(=O)(=O)N2CCc3c(Cl)cccc3C2)cc1,-1.6%,-1.4%,-65.0%,-11.0%,3.9%,1.0%
Cc1ccc(NC(=O)C2C(=O)N(C)c3ccccc32)cc1 (stereo unspecified),25.5%,17.8%,?,?,4.78µM*,8.7%
O=C1CNC(=S)N1c1nc2ccccc2s1,?,?,·,?,16.9µM*,?
CCc1c(C)nc(SCC(N)=O)c(C#N)c1C,7.2%,-0.2%,2.4%,-7.8%,3.8%,-0.2%
CCOc1ccc2nc(N3CCC(C(=O)N4CCN(C(=O)c5ccco5)CC4)CC3)sc2c1,19.6%,7.3%,-46.3%,?,13.5µM*,0.9%
O=C(/C=C/Nc1ccc([N+](=O)[O-])cc1Br)c1cccc2ccccc12,1.12µM*,3.16µM*,5.62µM*,?,2.39µM*,?
O=C(Nc1ccncc1)Nc1cccc(Cl)c1Cl,-2.2%,0.5%,·,6.9%,?,-1.7%
O=C(CSc1nccn1Cc1ccco1)Nc1ccccc1F,16.5%,?,·,29.4%,?,?
O=C(COc1ccc(F)cc1)Nc1nnc(-c2ccncc2)s1,-4.4%,2.1%,-22.8%,-6.9%,-15.8%,-0.3%
CCOc1cnc(-c2ccccc2F)o1,-2.8%,0.2%,18.9%,22.4%,16.9µM*,7.8%
O=C(CSCc1ccc(Cl)cc1)Nc1ccc2c(c1)OCO2,-5.0%,0.7%,2.0%,13.1%,?,-0.2%
CCSc1nn2c(=O)c3ccccc3nc2s1,2.51µM*,3.55µM*,14.1µM*,?,19µM*,5.01µM*
CN1CCN(CCCOc2ccc(-c3ccccc3)cc2)CC1,?,2.82µM*,·,?,19µM*,?
CN(C)S(=O)(=O)c1ccc(NC(=S)NC(=O)C2CCC2)cc1,-3.6%,-3.6%,·,-7.3%,1.6%,0.5%
Cc1cccc2nc(COc3ccc(Cl)c4cccnc34)cn12,?,21.5%,?,?,12µM*,?
Cc1cc(C(F)(F)F)nn1Cc1n[nH]c(=S)n1-c1ccc(F)cc1,0.4%,0.7%,5.1%,8.8%,-10.5%,0.9%
SMILES,Rab9 prom act,NPC1 prom act,SMN2 splice enh,ELG1 DNA repair,FLuc modulator,ELG1 genotox
O=S(=O)(NCC1CCCO1)c1ccc(S(=O)(=O)N(Cc2ccc(F)cc2)Cc2ccccn2)cc1 (stereo unspecified),0.9%,0.6%,-15.2%,-10.3%,-0.6%,-3.0%
CCc1cc2c(SCC(=O)c3cccs3)ncnc2s1,7.3%,22.1%,?,?,-11.8%,23.1µM*
COc1ccc2cc(C(=O)NC3CCCCC3)c(=O)oc2c1,?,12.9%,7.8%,16.1%,?,?
Cc1ccc(-c2nn(Cc3ccccc3)cc2C(=O)N2CCN(c3ccccn3)CC2)cc1,-7.2%,0.5%,·,?,3.1%,1.5%
Nc1c(C(=O)N/N=C/c2ccc(Cl)cc2)cnn1-c1ccccc1,?,28.9%,·,1.4%,6.0%,13.7%
Cc1cs/c(=N/C(=S)Nc2ccccc2)n1C,1.58µM*,1.12µM*,1.26µM*,?,4.78µM*,2.91µM*
O=C(Nc1ccc2nsnc2c1)c1ccc2c(c1)OCO2,0.447µM*,0.631µM*,5.62µM*,?,1.35µM*,1.16µM*
O=C(NCc1cccnc1)Nc1cccc(C(F)(F)F)c1,3.2%,6.1%,·,5.0%,-0.5%,1.2%
CC(C)COc1cccc(C(=O)NC2(C)CCS(=O)(=O)C2)c1 (stereo unspecified),17.5%,-1.0%,·,1.6%,-2.6%,-0.9%
Cc1cccc(C2NC(=O)c3c(sc4c3CCN(C)C4)N2)c1O (stereo unspecified),·,·,15.8µM*,·,23.9µM*,·
O=C(N/N=C/C(Br)=C\c1ccccc1)c1n[nH]c2c1CCC2,19.9%,?,12.6µM*,?,2.39µM*,2.31µM*
COc1ccc(N/N=C(/N=Nc2nc(C)cc(=O)[nH]2)c2ccccc2)cc1,-8.5%,?,-61.7%,?,4.26µM*,2.59µM*
CCOc1ccc(CCNC(=O)c2nnn(CC(=O)Nc3ccccc3C)c2N)cc1OCC,-1.1%,-4.5%,·,0.6%,0.3%,-1.9%
CCc1ccc(-c2cc(C(=O)Nc3ccc(S(=O)(=O)NC(C)=O)cc3)c3ccccc3n2)cc1,27.6%,?,3.8%,?,0.536µM*,9.4%
CCOC(=O)c1c(S(=O)(=O)N2CCc3ccccc32)c(C)n(C)c1C,0.1%,-0.9%,·,8.0%,1.5%,-0.4%
Cc1csc(B(O)O)c1,·,·,-2.6%,·,·,·
CCOc1ccc(/C=C2\SC(=S)N(CC(=O)NCCCN3CCOCC3)C2=O)cc1,19.1%,1.4%,·,?,3.01µM*,-8.3%
COc1ccc(/C(N)=N/OC(=O)CC2CCCCC2)cc1,20.2%,20.1%,·,24.6%,16.9µM*,?
O=C(c1ccc2nc(N3CCCCC3)sc2c1)N1CCN(c2ccccn2)CC1,19.7%,11.0%,-1.5%,?,-14.4%,-0.3%
Cc1ccc2cccc(OCC(=O)c3cc(C)n(Cc4ccco4)c3C)c2n1,20.9%,18.0%,-12.0%,2.1%,?,-5.1%
C/C(=N\Nc1nncc2ccccc12)c1cccc(OC(F)F)c1,1.12µM*,1µM*,·,?,1.07µM*,2.91µM*
CCOC(=O)CC1=NN(c2ccccc2)C(=O)/C1=C\c1ccc(N(C)C)cc1,-2.7%,-10.8%,16.5%[1.84 µM],?,10.7µM*,2.7%

# From PubChem BioAssay
